Laboratory results as given in PubChem BioAssay AID1159580 (chemical genetic matrix, 2015).
The campaign covered roughly 5,500 compounds. About 2,000 (36%) were called active. Not shown: some 18% with an inconclusive outcome. Rule as the data show it: active = normalized growth mostly below about 0.91 (no sharp cut-off); inconclusive = no clear call, values can overlap the other calls; inactive = mostly above about 0.92. This is one part of the list.

Assay: chemical genetic growth profiling, strain panel (AID 1159580);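 also: tested at 20 µM; growth read once vehicle control cultures reached saturation at 30 °C; 1 = growth at the plate median or of vehicle wells; lower values mean less growth of the strain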
Conditions: S. cerevisiae deletion strains, growth OD

Measured: normalized growth

Cc1ccc(=O)n(-c2ccccc2)c1
inactive: locus YAL013W, strain DEP1, active compounds read low 1 | locus YAL040C, strain CLN3, active compounds read low 1.01 | locus YCL061C, strain MRC1 (second series), active compounds read low 1 | locus YDR363W, strain ESC2, active compounds read low 1 | locus YER002W, strain NOP16, active compounds read low 0.975 | locus YGR078C, strain PAC10, active compounds read low 1.02 | locus YNL128W, strain TEP1, active compounds read low 0.991 | locus YNL175C, strain NOP13, active compounds read low 1 | locus YNL197C, strain WHI3, active compounds read low 1.01 | locus YNL224C, strain SQS1, active compounds read low 1.01 | locus YNL322C, strain KRE1, active compounds read low 0.998 | locus YOR083W, strain WHI5 (second series), active compounds read low 1.01 | locus YPL055C, strain LGE1, active compounds read low 1.02 | locus YPL241C, strain CIN2, active compounds read low 1
